Calls of active or inactive are those of the source. Rule for the calls: active = hit-call score of the fitted dose curve at least 0.9, where 1 is the maximum; inactive = score below 0.9.
What follows are compounds tested on CYP2C9 (gene 1559) (assay: LTEA_HepaRG_CYP2C9: Life Technologies and Expression Analysis (LTEA) Assay for CYP2C9 using HepaRG (AID 2283484)). Details: mRNA level, 48 h; actives raise or lower the signal.
Protocol: LTEA_HepaRG is a cell based, multiplexed-readout assay that uses HepaRG, a human liver cell line, with measurements taken at 48 hours after chemical dosing on a 96-well plate.LTEA_HepaRG_CYP2C9 is one of 102 assay component(s) measured in the LTEA HepaRG cell culture assay. It is a marker of NR mediated metabolism.Data from the assay component LTEA_HepaRG_CYP2C9 was analyzed into 1 endpoint. This assay endpoint, LTEA_HepaRG_CYP2C9, was analyzed with bidirectional fitting relative to DMSO as the negative control and baseline of activity. Using a type of inducible reporter, measures of mRNA induction for gain or loss-of-signal activity can be used to understand regulation of transcription factor activity. To generalize the intended target to other relatable targets, this assay endpoint is annotated to the cyp intended target family, where the subfamily is xenobiotic metabolism.
A total of 1060 chemcials from the ToxCast library were tested in eight-point concentration-response experiments. Cell culture and cytotoxicity assays were conducted at Thermo Fisher Scientific's Custom Services facility (Madison, WI). A single lot of human HepaRG cells (Thermo Fisher Scientific, Frederick, MD) was used for the cell culture experiments. 96-well format collagen type I coated plates of human HepaRG cells were prepared using established methods. Briefly, cryopreserved HepaRG cells were thawed, plated at a density of approximately 100,000 cells/well in HepaRG Thaw, Plate, and General Purpose media (HPRG770, Thermo Fisher Scientific), and incubated for 48 hours. 0.5% DMSO was selected as vehicle control to balance the requisite need of DMSO in HepaRG cultures to maintain differentiation (for example, baseline metabolism, proportions of hepatocytes vs. cholangiocytes), while enabling further hepatic receptor pathway activation (for example, PXR and CAR) in response to chemical exposure. 48 hours after plating, the culture medium was replaced with HepaRG Serum-Free Incudtion Media. Cells were exposed to each test chemical in duplicate and maintained in CO2 incubators for another 48 hours. Chemical plates were thawed to room temperature and 200x concentrations of treatment groups were prepared. 8-point conentration-reponse curves were made with the highest exposure at 100 uM, followed by half-log dilutions, all in 0.5% DMSO. Each test plate contained variouse controls, induction positive controls (1mM phenobarbital), cytotoxicity positive controls ([…] aflatoxin B1), vehicle controls (0.5% DMSO), and total lysis controls (0.5% DMSO). Cell morphology images were taken using an Essen IncuCyte FLR automated microscope, with six 96-well plates imaged in about 24 minutes. Images were captured and exported and JPEG files. Spent culture media was transfered to black-well plates for the LDH assay, and remaining media was sorted at -80 C for later use. Cells were treated with RLT buffer and frozen until shipped for gene expression analysis. Total RNA was isolated from the cell suspension in 75 uL of Buffer RLT (Qiagen, Germantown, MD 20874) by Quintiles/Expression Analysis (Durham, NC) using a custom isolation procedure. Total RNA from each plate well was transferred to a preamplification plate. Fluidigm's 96.96 Dynamic ArrayTM (Fluidigm, Amsterdam, the Netherlands) technology was used for gene expression analyses by quantitative reverse transcription polymerase chain reaction (qRT-PCR, performed by Quintiles/Expression Analysis, Durham, NC)89. Standard TaqManTM Assays (Applied Biosystems/ThermoFisher Scientific, Foster City, CA) were used to assess the expression of 93 genes selected based on their selectivity and sensitivity to important hepatic receptors known to be modulated by environmental chemicals; importance in human hepatocyte functionality; and hepatotoxicity. […]

Row | SMILES | outcome | AC50
1 | CCCOc1nn(C(=O)NS(=O)(=O)c2ccccc2C(=O)OC)c(=O)n1C | inactive | 
2 | CC(=NC#N)N(C)Cc1ccc(Cl)nc1 | inactive | 
3 | CC(C)N(C(=O)SCC(Cl)=C(Cl)Cl)C(C)C | inactive | 
4 | CCc1cccc(C)c1N(C(=O)CCl)C(C)COC (stereo not given) | inactive | 
5 | CCCOCC(=Nc1ccc(Cl)cc1C(F)(F)F)n1ccnc1 |  | 20.3 µM (active)
6 | CCc1cccc(CC)c1N(COC)C(=O)CCl | inactive | 
7 | CCNc1nc(Cl)nc(NC(C)(C)C#N)n1 | inactive | 
8 | CC[C@H](C)[C@H]1O[C@]2(C=C[C@@H]1C)C[C@@H]1C[C@@H](C/C=C(\C)[C@@H](O[C@H]3C[C@H](OC)[C@@H](O[C@H]4C[C@H](OC)[C@@H](NC)[C@H](C)O4)[C@H](C)O3)[C@@H](C)/C=C/C=C3\CO[C@@H]4[C@H](O)C(C)=C[C@@H](C(=O)O1)[C@]34O)O2 | inactive | 
9 | CON=C(C(=O)OC)c1ccccc1CON=C(C)c1cccc(C(F)(F)F)c1 | inactive | 
10 | CSc1nnc(C(C)(C)C)c(=O)n1N | inactive | 
11 | COc1cccc(C(=O)NN(C(=O)c2cc(C)cc(C)c2)C(C)(C)C)c1C | inactive | 
12 | CNC(=O)Oc1cccc2c1OC(C)(C)O2 | inactive | 
13 | CN(C)NC(=O)CCC(=O)O | inactive | 
14 | N#CSCSC#N |  | 66.5 µM (active)
15 | CCOP(=S)(Oc1cnc(C(C)(C)C)nc1)OC(C)C (stereo not given) | inactive | 
16 | COP(=O)(NC(C)=O)SC (stereo not given) | inactive | 
17 | C[N+]1(C)CCCCC1 | inactive | 
18 | CN(C)C(=O)Nc1cccc(C(F)(F)F)c1 | inactive | 
19 | CN1COCN(Cc2cnc(Cl)s2)C1=N[N+](=O)[O-] | inactive | 
20 | CCOP(=S)(OCC)Oc1cc(C)nc(C(C)C)n1 | inactive | 

Row | SMILES | outcome | AC50
21 | CC(C1CC1)C(O)(Cn1cncn1)c1ccc(Cl)cc1 (stereo not given) | inactive | 
22 | C[Si](Cn1cncn1)(c1ccc(F)cc1)c1ccc(F)cc1 |  | 35.5 µM (active)
23 | CC(Oc1cccc(Cl)c1)C(=O)O (stereo not given) |  | 2.04 µM (active)
24 | CCCSP(=O)(OCC)Oc1ccc(Br)cc1Cl (stereo not given) | inactive | 
25 | CCOC(=O)COc1cc(-c2nn(C)c(OC(F)F)c2Cl)c(F)cc1Cl | inactive | 
26 | O=C(O)c1cc(Oc2ccc(C(F)(F)F)cc2Cl)ccc1[N+](=O)[O-] | inactive | 
27 | FC(F)C(F)(F)OCC(Cn1cncn1)c1ccc(Cl)cc1Cl (stereo not given) |  | 38.1 µM (active)
28 | CCOP(=S)(OCC)SCCSCC | inactive | 
29 | COP(=O)(OC)SCn1c(=O)oc2cc(Cl)cnc21 |  | 36.9 µM (active)
30 | C#CC(C)(C)NC(=O)c1cc(Cl)cc(Cl)c1 | inactive | 
31 | CN(C)[C@@H]1C(=O)C(C(N)=O)=C(O)[C@@]2(O)C(=O)C3=C(O)c4c(O)cccc4[C@@](C)(O)[C@H]3[C@H](O)[C@@H]12 | inactive | 
32 | COc1cc(OC)nc(Sc2cccc(Cl)c2C(=O)O)n1 | inactive | 
33 | CCOP(=S)(OCC)Oc1ccc2c(C)c(Cl)c(=O)oc2c1 | inactive | 
34 | CCOP(=O)(SC(C)CC)N1CCSC1=O (stereo not given) | inactive | 
35 | CC(C)=CC1C(C(=O)OCN2C(=O)C3=C(CCCC3)C2=O)C1(C)C (stereo not given) | inactive | 
36 | O=[N+]([O-])c1cc(C(F)(F)F)c(Cl)c([N+](=O)[O-])c1Nc1ncc(C(F)(F)F)cc1Cl |  | 17.8 µM (active)
37 | CCOP(=O)(OCC)Oc1cc(C)nc(C(C)C)n1 | inactive | 
38 | CCC(CC)Nc1c([N+](=O)[O-])cc(C)c(C)c1[N+](=O)[O-] | inactive | 
39 | CC(COc1ccc(Oc2ccccc2)cc1)Oc1ccccn1 (stereo not given) | inactive | 
40 | COc1ccc(C(=CC(=O)N2CCOCC2)c2ccc(Cl)cc2)cc1OC | inactive | 
